Reference: ChEMBL document CHEMBL4513216, “Probing the Open Global Health Chemical Diversity Library for Multistage-Active Starting Points for Next-Generation Antimalarials” (ACS Infect Dis, 2020)
Hit rate of the full screen: of about 69,000 compounds, about 8,600 (12%) showed an effect of 50% or more. The list comes from a sample in which strong results are over-represented; it also holds similar structures and randomly drawn compounds.

system: Plasmodium berghei; assay: Screen against P. berghei liver stage (PbLuc), transformed with Luciferase, at 10uM; type: functional, HepG2; conditions: tested at 10 uM

Row | SMILES | INHIBITION [%]
1 | COC(=O)N1CCN(c2ncnc3nc(C)cc(C)c23)CC1 | 20
2 | CN(Cc1c(F)cccc1Cl)C(=O)Cn1cnc(C#N)n1 | 28.7
3 | Cc1noc(C)c1CC(=O)NCC(CC(C)C)N1CCOCC1 (stereo not given) | 62.8
4 | c1cc(CNCc2ccnc(N3CCCC3)c2)c2c(c1)OCO2 | -17.2
5 | O=C(CCCNc1ncccn1)N1CCCC(n2cccn2)C1 (stereo not given) | 8.48
6 | Cn1cc(N2C[C@@H]3CN(S(=O)(=O)C4CC4)C[C@@H]3C2=O)cn1 | 9.79
7 | Cc1cnn(CC2CCCN2C(=O)c2c(C)noc2C)c1 (stereo not given) | 12.7
8 | CNC(=O)c1cc2c(nc1NCC(C)C)CCN(CC1CC1)CC2 | 86.7
9 | O=C(CNCC1CCCN1c1cccnn1)NCCc1cccs1 (stereo not given) | 28
10 | Cn1ccnc1CN1CCC2(CC(=O)N(c3cncnc3)C2)C1 (stereo not given) | 33.5
11 | CCN1CCC(CC(=O)NCc2nc(C)cc(C)n2)CC1 | 69.9
12 | CC(C)(O)CN1CCN(C(=O)COCc2ccccc2Cl)CC1 | 23.1
13 | CCc1cnc(N2CC3(CCN(Cc4ccsc4)C3)C2)nc1 | 7.39
14 | COc1ccccc1CC(=O)N(C)Cc1cc(C)on1 | 10
15 | Cn1nc(C(=O)N2CCOCC2)cc1C(=O)Nc1c(Cl)cccc1Cl | 51.6
16 | CS(=O)(=O)NCCCNc1ccc(C(F)(F)F)cc1C#N | 72.6
17 | c1cnc(Nc2cc(CCC3CCCNC3)ccn2)cn1 (stereo not given) | -26.2
18 | CC(C)Nc1nc2c(cc1C(=O)NCC1CC1)CCN(C)CC2 | 34.1
19 | Cc1nn(-c2ccccc2)c2nc(C(C)(C)CN3CCN(C)CC3)[nH]c12 | 8.08
20 | Cc1nnc(C(C)N(C)Cc2c(C)nn(-c3ccccc3)c2C)o1 (stereo not given) | -10.8
21 | Cc1ccccc1N1CCCN(C(=O)CCc2ccncc2)CC1 | 26.9
22 | COCC(=O)N1CCCC2(CCN(c3ccsc3)C2=O)C1 (stereo not given) | 37

Row | SMILES | INHIBITION [%]
23 | CC(C)c1cc(=O)[nH]c(-n2nc(C3CC3)cc2N)n1 | 97
24 | CN(Cc1cc(C2CC2)[nH]n1)C(=O)C(c1cccnc1)N1CCCC1 (stereo not given) | 68.4
25 | COc1ccc(CN2CCO[C@H]3CN(C(=O)C4CC4)CC[C@H]3C2=O)cc1 | -47
26 | CC(C)C(CNC(=O)CCn1cncn1)N1CCc2ccccc2C1 (stereo not given) | 60.5
27 | COCCC(=O)N1C[C@H](C(C)C)[C@@H](N(C)C)C1 | 19.4
28 | COc1ccc(CN2C[C@H]3CC[C@](O)(c4ccc(C)cn4)[C@H]3C2)c(F)c1 | 27.3
29 | O=C(c1ccc(Sc2ccccn2)cc1)N1CCCSCC1 | -1.3
30 | CC(O)c1cccc(N2CCC3(CC2)Nc2ccccc2NC3=O)n1 (stereo not given) | 0.705
31 | CCn1nc2nc(SCC(=O)O)cc(C(F)F)c2c1C | 20.4
32 | CNC(=O)[C@@]12CCC3(CCN(C(=O)COC)CC3)[C@@H]1CN(S(C)(=O)=O)C2 | -16.2
33 | O=C(c1cnc2n1CCN(Cc1ccccc1)C2)N1CCCC1 | 17.1
34 | Cc1csc(CCNC(=O)Nc2cc(C(F)(F)F)c[nH]c2=O)n1 | 22
35 | CN(Cc1ccccc1)CC(C)(C)NC(=O)c1ccc(C(N)=O)cn1 | 52.2
36 | Cn1cc(-c2cnc(N3CCOCC3)nc2)cc1C(=O)N1CCCC1 | -50.9
37 | CCCn1nc2c(cc1=O)CN(Cc1nc(C)c(C)o1)CC2 | 14.1
38 | COCC1CN(C(=O)COc2ccc(C)cc2)Cc2cn(C)nc21 (stereo not given) | 5.96
39 | COc1ccccc1CN(CCCn1ccnc1)CC1CCOC1 (stereo not given) | 43.4
40 | CCCN1CCN(S(=O)(=O)c2ccccc2OC)[C@H]2CS(=O)(=O)C[C@H]21 | 65.7
41 | Cc1noc2ncnc(N(C)Cc3ccco3)c12 | 10.1
42 | Cc1ccc(N2CCC3(CCN(C(=O)c4ccnnc4)CC3)CC2)nn1 | -6.21
43 | CCOC(=O)CNC(=O)N1CCOC(Cc2ccc(OC)cc2)C1 (stereo not given) | -17.4
44 | O=C(NCC1CCN(CCc2ccccc2)C1)NCC1(O)CCC1 (stereo not given) | 53.8

Row | SMILES | INHIBITION [%]
45 | O=C1[C@H]2CN(Cc3cccs3)C[C@H]2CN1c1ccsc1 | 14.8
46 | CCc1ncncc1C(=O)N1CCN(Cc2ccsc2)CC1 | 31.9
47 | Cc1cc(C(=O)N2CCCN(Cc3nccn3C)CC2)no1 | 22.3
48 | CN(Cc1cc(C[C@@H]2C[C@H](N)C2(C)C)no1)c1ccccc1 | 54.3
49 | COc1ccc(CN2CCN(C(C)c3nc(C4CC4)no3)CC2)cc1 (stereo not given) | 40.3
50 | N#Cc1ccccc1N1CCN(CCC(=O)N2CCOCC2)CC1 | -29.4
51 | O=C(Cc1cccs1)N1CCn2cc(Cn3cccn3)nc2C1 | -2.72
52 | Cc1ccc(CSc2nc(N)cc(NCCS(=O)(=O)N(C)C)n2)cc1 | 23.5
53 | CC(NC(=O)C1CC1)C(=O)N(C)Cc1ccsc1 (stereo not given) | 16.1
54 | Cc1cccc(CN2CCc3ncnc(Oc4cccnc4)c3CC2)n1 | 18.5
55 | Cc1nn(C)c(C)c1CCC(=O)NCc1cccnc1OC1CCCC1 | 56.6
56 | Cc1ccc(S(=O)(=O)N2C[C@H]3C[C@H](NC(=O)C(C)C)[C@H]3C2)cc1 | 19.6
57 | Cc1ccc(C)c(OC2CCN(C(=O)NCC(=O)N3CCCC3)CC2)c1 | -29.5
58 | CN1CCCNC(=O)C12CCN(C(=O)c1ccc3[nH]cnc3c1)CC2 | 20.2
59 | CC(C)c1noc(C(C)N2CCN(Cc3cccc(C#N)c3)CC2)n1 (stereo not given) | -8.11
60 | Cn1cc(S(=O)(=O)N(CC(F)(F)F)C2CC2)cc1C(N)=O | -29.2
61 | COCc1nc(C(=O)N2CCCC2c2ccncc2)cs1 (stereo not given) | 29.7
62 | COc1nccnc1-c1cc(NC2CCNCC2)nc2[nH]ccc12 | -2.69
63 | O=C(c1cccc(F)c1)N1CCCC1c1ncc2c(n1)CCNC2 (stereo not given) | 36.7
64 | CCOCC(=O)N1CCc2c(CN(C)C)nn(C(C)C)c2C1 | 23.1
65 | Cc1cc(N2CCN(Cc3ccccc3)CC(O)C2)cc(C)n1 (stereo not given) | 36.8
